Reference: article PMC10668032, “Altered binding affinity of SIX1-Q177R correlates with enhanced WNT5A and WNT pathway effector expression in Wilms tumor”
The full ranking holds about 33,000 sequences; the median of “e-score” is about -0.053, and the highest 2% start at about 0.38. For the sample, the highest values were picked, then their nearest neighbours and some sequences at random.

biological target: T1, SIX1 homeodomain (reference allele) (human, UniProt Q15475 108-198); test: universal protein binding microarray; Universal all-10-mer PBM (8x60K, AMADID 030236), 300 nM GST-tagged protein, Alexa Fluor 488 anti-GST; buffer, salt, pH and temperature not stated (as in Berger); high values mean tight binding; conditions: protein: ivt; tags: N-terminal GST; dsDNA, one strand shown
T1 sequence: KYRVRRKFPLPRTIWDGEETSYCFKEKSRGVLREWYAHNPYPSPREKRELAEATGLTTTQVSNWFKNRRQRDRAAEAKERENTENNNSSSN
How it was run: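 Homeodomains carrying a GST tag were produced by in vitro transcription/translation, then quantified by anti-GST western blot against a recombinant GST standard curve. Duplicate applications at 300 nM final concentration were made to universal 'all 10-mer' protein binding microarrays in 8×60K format. The Universal PBM Analysis Suite was used to express binding as 8-mer E-scores.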

Row | Sequence | binding signal [E-score]
1 | GATACATC | 0.4297 ± 0.000849
2 | ATCAAGGG | 0.258 ± 0.0527
3 | AGTATCTA | 0.347 ± 0.0371
4 | AGATCACC | 0.317 ± 0.00333
5 | AGATCTGC | 0.204 ± 0.0418
6 | AATCGATA | 0.335 ± 0.0577
7 | AGTGATCA | 0.313 ± 0.0131
8 | GATCCGCC | 0.427 ± 0.0138
9 | ACCGGAGA | 0.201 ± 0.00786
10 | AATGTATA | 0.259 ± 0.0211
11 | CGATTAAA | 0.156 ± 0.0382
12 | ACCTGAGA | 0.158 ± 0.0127
13 | ATCCGATG | 0.253 ± 0.0575
14 | CTCAGATC | 0.27 ± 0.00864
15 | GTATCCCA | 0.388 ± 0.0324
16 | CCGGGTGA | 0.201 ± 0.0475
17 | AGTATTAC | 0.188 ± 0.0763
18 | TAGTGAGA | 0.203 ± 0.0506
19 | GAAGGATA | 0.268 ± 0.0478
20 | GCAGTATA | 0.205 ± 0.0152
21 | ATCCTCTC | 0.264 ± 0.0756
22 | CCTACACC | 0.163 ± 0.0313

Row | Sequence | binding signal [E-score]
23 | ACGGGATA | 0.376 ± 0.00774
24 | ACCGATCG | 0.272 ± 0.0437
25 | AGTGAGAC | 0.198 ± 0.0551
26 | CTCATATC | 0.31 ± 0.0778
27 | CTGATCCC | 0.416 ± 0.02
28 | AATATCTG | 0.188 ± 0.0693
29 | AAGAGTAT | 0.277 ± 0.117
30 | CCGATCAG | 0.24 ± 0.0341
31 | CGAATACG | 0.2 ± 0.0406
32 | CGCAGATC | 0.214 ± 0.00241
33 | AAGATATC | 0.445 ± 0.0468
34 | AAATATCC | 0.271 ± 0.0279
35 | ATCATCAG | 0.154 ± 0.0285
36 | CCATACAC | 0.174 ± 0.121
37 | ATGTATAA | 0.154 ± 0.0486
38 | CCTGGATC | 0.251 ± 0.0575
39 | CTATGAGA | 0.177 ± 0.0191
40 | CGATCACG | 0.251 ± 0.0416
41 | TCATGGGA | 0.153 ± 0.0225
42 | ATGCATGA | 0.162 ± 0.0129
43 | AGATCTCA | 0.262 ± 0.0503
44 | GATAGGGA | 0.376 ± 0.00884

Row | Sequence | binding signal [E-score]
45 | TCATATCA | 0.418 ± 0.0507
46 | ATCGTGAG | 0.26 ± 0.00974
47 | GGTGTAAC | 0.309 ± 0.00742
48 | ATATAATA | 0.322 ± 0.053
49 | ACTCGGGG | 0.212 ± 0.0491
50 | ATATCCTC | 0.426 ± 0.02
51 | CCAGATGA | 0.203 ± 0.0127
52 | AATGATAT | 0.44 ± 0.0479
53 | TAGATGGA | 0.289 ± 0.00593
54 | AATATCGT | 0.309 ± 0.0634
55 | CGGGTCTC | 0.187 ± 0.0479
56 | AGAACATA | 0.152 ± 0.0261
57 | TCAGATGA | 0.3071 ± 0.00299
58 | TCGATACA | 0.348 ± 0.00588
59 | GGTATCAC | 0.497
60 | AGCGCGAT | 0.166 ± 0.026
61 | CCGAATCC | 0.163 ± 0.0406
62 | AGGGGGGA | 0.206 ± 0.028
63 | AAATACGG | 0.19 ± 0.0109
64 | ACCCCGTA | 0.209 ± 0.0622
65 | ATTGATCC | 0.406 ± 0.0164
66 | GGATAGCC | 0.3501 ± 0.00233

Row | Sequence | binding signal [E-score]
67 | ACGAATAT | 0.179 ± 0.047
68 | ACCGATCT | 0.251 ± 0.0228
69 | GATCCCCA | 0.387 ± 0.046
70 | CTATACTC | 0.243 ± 0.0735
71 | ATCTGGCC | 0.181 ± 0.0229
72 | GGGATAGA | 0.256 ± 0.0216
73 | ATGGATCG | 0.345 ± 0.0571
74 | TATACGCA | 0.304 ± 0.0184
75 | GATCGGCC | 0.255 ± 0.03
76 | ACACGATA | 0.384 ± 0.0253
77 | AGATCGTA | 0.237 ± 0.00569
78 | GATGAGCC | 0.249 ± 0.0159
79 | GCTATCCC | 0.281 ± 0.0159
80 | TATCGCAA | 0.33 ± 0.0108
81 | ATACCCGA | 0.407 ± 0.00771
82 | AGGATAAA | 0.16 ± 0.041
83 | ATAGATAC | 0.393 ± 0.0221
84 | AGTTGGTG | 0.191 ± 0.00358
85 | GACCCCGA | 0.162 ± 0.0961
86 | ATCTCTCA | 0.252 ± 0.0252
87 | GATCCTTA | 0.342 ± 0.021
